# From PubChem BioAssay
# FLuc inh – firefly luciferase inhibition; Potency, µM (series often up to 57.1 µM), for the others: at the top dose activity change, negative = inhibition, usual class: inhibitors; purified firefly luciferase, luminescence, 8 min; AID 411; actives 2.2% (n = 72,000); P08659; further: nearly all actives have a fitted effect of over 40% in size
# Target sequence (P08659 whole entry, looked up): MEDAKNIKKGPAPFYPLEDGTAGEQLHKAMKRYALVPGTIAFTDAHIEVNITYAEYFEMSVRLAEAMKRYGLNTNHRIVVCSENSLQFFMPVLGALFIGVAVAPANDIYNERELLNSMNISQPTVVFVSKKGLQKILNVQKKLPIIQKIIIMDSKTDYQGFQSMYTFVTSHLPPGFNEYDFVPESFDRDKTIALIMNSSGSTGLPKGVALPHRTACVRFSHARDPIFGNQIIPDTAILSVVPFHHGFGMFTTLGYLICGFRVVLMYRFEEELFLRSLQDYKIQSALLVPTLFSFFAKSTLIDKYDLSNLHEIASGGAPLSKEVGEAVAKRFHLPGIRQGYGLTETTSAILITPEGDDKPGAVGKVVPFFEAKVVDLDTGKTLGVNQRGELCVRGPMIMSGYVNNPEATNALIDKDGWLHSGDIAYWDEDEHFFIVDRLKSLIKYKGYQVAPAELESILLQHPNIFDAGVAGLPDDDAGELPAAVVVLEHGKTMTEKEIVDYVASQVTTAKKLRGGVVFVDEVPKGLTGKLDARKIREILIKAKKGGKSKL
#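 Firefly luciferase (PKLight detection mix) with 10 uM ATP in pH 7.2 imidazole buffer (KCl, MgCl2, Tween 20, BSA). Compounds tested across a concentration series (qHTS). Luminescence read after 8 min at ambient temperature.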
# p53ts 32C kill – kills p53ts cells at the permissive temperature | H1299-p53A138V at 32C, ATP luminescence viability, 24 h | Potency, µM (doses to about 46.1 µM), for the others: top-dose activity change, negative = cytotoxicity, most hits filed as cytotoxic | actives 0.93% (n = 130,000) | AID 924;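 further: 0% = DMSO and -100% = full killing by reference compound; nearly all actives have a fitted effect of over 55% in size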
#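 H1299-p53 A138V cells (temperature-sensitive p53) exposed 24 h to up to 46 uM compound at 32C, where p53 is wild-type in conformation. Viability read as ATP luminescence and normalised to DMSO and 100 uM tamoxifen. AC50 fitted with the Hill equation.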
# p53ts 39C kill – kills p53ts cells at the nonpermissive temperature. H1299-p53A138V viability at 39C, ATP luminescence, 24 h. Potency, µM (titrated, usually from 46.1 µM), for the others: top-dose activity change, negative = cell killing, hits mostly cytotoxic. actives 1.5% (n = 130,000); further: nearly all actives have a fitted effect of over 55% in size
# Numbers without * were called inactive; ? = inconclusive; . = no result shown; [ ] = remark or other dose. Shown are actives, neighbours in structure and some others; about 2.5% of the full set was active somewhere. The call rests on the fitted dose curve; in most records, active means well fitted curve in the direction sought with a large enough effect; inconclusive means small, poorly fitted or top-dose-only effect, or another doubt; inactive means no such curve, though single readings can be large; an effect the other way counts as inactive or inconclusive. Unless noted, on the % scale 0 is the no-effect control and ±100 the full control effect; potency means the concentration at half of the fitted maximal effect.
SMILES,FLuc inh,p53ts 32C kill,p53ts 39C kill
Nc1ccc(S(=O)(=O)O)cc1,.,-16%[1.84 µM],0%
Cc1nnc(C)n1/N=C/c1ccc2c(c1)OCCO2,1%,9%,-6%
CCc1ccc(-n2c(=O)c3c4c(sc3n(Cc3cc(=O)n5c(C)cccc5n3)c2=O)CCC4)cc1,.,7%,-4%
Cc1ccc(S(=O)(=O)NCCc2csc(-c3cccc(F)c3)n2)cc1,.,7%,16µM*
CC(C)c1ccc(NS(=O)(=O)c2ccc3nc(-c4ccccc4)[nH]c3c2)cc1,.,?,20µM*
CN1CCN(c2ncc3nc(-c4ccccc4)c(=O)n(C)c3n2)CC1,-1%[11.4 µM],1%,-6%
CCc1ccc2c(c1)c(=O)c(C(=O)c1ccccc1)cn2CC(=O)Nc1ccc(C)c(Cl)c1,.,-22%,16µM*
CCS(=O)(=O)c1ncc(Cl)c(C(=O)N2CCN(c3cccc(Cl)c3)CC2)n1,.,13µM*,2.5µM*
COc1ccc(-n2c(C)nc3cc(C(=O)NC4CCCCCC4)ccc32)cc1,.,20%,-6%
Cc1ccc(-c2cn3nc(N4CCCC(C(=O)NCc5ccccc5F)C4)sc3n2)cc1 (stereo not drawn),.,2%,.
Cc1cc2nc3[nH]c4c(Cl)cc(Cl)cc4c3nc2cc1C,1%[11.4 µM],4%[9.22 µM],6%[9.22 µM]
C[C@H](c1ccccc1)N1C(=O)[C@H]2[C@@H]3[C@H](O)[C@H](O)CC(=O)[C@H]3CC[C@H]2C1=O,1%[11.4 µM],10%[9.22 µM],15%[9.22 µM]
Cc1c(Cl)cccc1-n1c(SCC(=O)NCc2ccccc2)nc2n[nH]c(C)c2c1=N,.,-12%,-10%
COc1ccc(CCNc2ncnc3c2cnn3-c2ccc(F)cc2)cc1,.,-4%,-24%
Cc1ccc(-c2cn3nc(C)c(C)nc3n2)cc1,2.5µM*,?,?
CCCCCCCCCCCCCCC(C(=O)O)C(O)(CC(=O)OC)C(=O)O (stereo not drawn),.,-25%,-4%
C/C(CCC(=O)OC[C@@H]1O[C@H](C#Cc2ccccc2)C=C[C@@H]1Oc1ccc(C)cc1)=N/O[C@@H](C)CN1CCCc2nc(C)c(C)cc21,2%[11.4 µM],-3%[9.22 µM],9%[9.22 µM]
CCC(=O)N1c2ccccc2CC1C(=O)NCCc1ccc(Cl)cc1 (stereo not drawn),.,8%,9%
Cc1cc2nc(-c3ccc(SCC(=O)N4CCOCC4)nc3)[nH]c2cc1C,2.5µM*,6.3µM*,7.9µM*
CC(C)(C)OC(=O)N1CCC(c2c(C(=O)NCCN3CCC(Cc4ccccc4)CC3)cnn2-c2cccc(Cl)c2)CC1,.,?,20µM*
COc1ccc(/C=C/C(=O)Nc2cc(C(F)(F)F)ccc2Cl)cc1OC,.,.,3%
O=C(CSc1nc2c([nH]c3ccccc32)c(=O)n1-c1ccccc1F)Nc1ccccc1C(F)(F)F,.,-15%,-16%
COCCNc1ncnc2ccc(-c3cccc(OC)c3)cc12,2%[2.29 µM],-11%,-6%
CCOc1ccc(-c2cc(CCCC(=O)NCCCOC)no2)cc1,16µM*,?,-28%
Cc1ccccc1-c1ncnn1-c1sc2c(c1C#N)CCCCC2,.,?,13µM*
SMILES,FLuc inh,p53ts 32C kill,p53ts 39C kill
O=C(Cn1cnc2onc(-c3ccc(Cl)cc3)c2c1=O)Nc1ccc(F)cc1,.,2%,?
O=C1C(Cl)=C(NC2CCc3ccccc32)C(=O)c2ncccc21 (stereo not drawn),.,2.5µM*,6.3µM*
COC(=O)C1=C(C)N(Cc2ccccc2)C2=C(C(C)=O)C(c3ccccc3)[C@@](O)(C(=O)OC)C(=O)N2C1c1ccccc1 (stereo partly drawn),.,-1%[9.22 µM],5%[9.22 µM]
O=C1C2C(C(=O)N1c1ccncc1)C1C=CC2C12CC2 (stereo not drawn),-5%,-8%,-7%
COc1ccc(Cl)cc1S(=O)(=O)Nc1cccc(-c2ccc(N3CCOCC3)nn2)c1,.,-25%,?
CC(=O)c1c(O)c(C)c(O)c2c1OC1=CC(=O)[C@H](C(C)=O)C(=O)[C@]12C,-1%[11.4 µM],.,.
Cc1c(Cl)cccc1-n1ncc(C(=O)Nc2ccc3c(c2)OCCO3)c1C1CCN(C(=O)OC(C)(C)C)CC1,.,13%,8%
CCOc1ccccc1NC(=O)c1nn(C)c2c1CSc1ccccc1-2,.,-1%,16µM*
CN(C)Cc1ccccc1-c1ccc2ncnc(N3CCOCC3)c2c1,0%[2.29 µM],4%,0%
Cc1ccc(C(=O)c2cn(Cc3ccccc3C)c3nc(C)ccc3c2=O)cc1,.,21%,-24%
COc1ccc(NC(=O)CSc2nnc(NC(=O)Nc3ccc(OC)cc3)s2)cc1,.,-4%,?
COc1cc2c(cc1NC(=O)COC(=O)Cn1cnc3ccccc31)oc1ccccc12,16µM*,5%,-2%
CCOc1ccc(Nc2nc(N)c(C(=O)c3ccccc3Cl)s2)cc1,.,72%,39%
COc1ccc(CNc2ncnc3c2c(-c2ccccc2)cn3-c2ccc(C)c(Cl)c2)cc1,.,-3%,-14%
COc1ccc(N2CCN(C(=O)c3ccc(C)c(NC(=O)c4nsc5ccccc45)c3)CC2)cc1,.,-1%,-10%
Nc1ccc(CCc2nc3ccccc3o2)cc1,25µM*,?,?
CC(Oc1ccc(Br)cc1)C(=O)NCc1cccnc1 (stereo not drawn),.,1%,0%
COc1cccc(-c2cc(C(=O)Nc3ccccc3SC)no2)c1,20µM*,-9%,-15%
COc1ccc(OCC(=O)Nc2ccc(C)cc2)cc1,-7%,-4%,-1%
Cc1cc(O)c(C(c2ccccc2)N2CCN(c3ccccc3)CC2)c(=O)n1Cc1ccco1 (stereo not drawn),.,4%,-21%
CCCCN(CC)S(=O)(=O)c1ccc(C(=O)Nc2nnc(-c3ccccc3Cl)o2)cc1,2%,1%,-11%
CCOc1ccc(NC(=O)c2ccc(-c3nc(COc4ccccc4)c(C)o3)cc2)cc1,.,1%,-5%
CCNc1ncc2nc(-c3cccs3)c(=O)n(Cc3ccc(F)cc3)c2n1,0%[11.4 µM],-19%,-5%
COCCn1c(=O)c(-c2cn(C)c3ccccc23)nc2cnc(N3CCNCC3)nc21,0%[11.4 µM],-5%,-2%
COc1ccc(NC(=O)c2c(C)oc3ccc(O)c(CN4CCCCCC4)c23)cc1Cl,.,-14%,13µM*
SMILES,FLuc inh,p53ts 32C kill,p53ts 39C kill
CCOc1ccc(NC(=O)c2ncn(-c3ccccc3)n2)cc1,.,-12%,-23%
Cc1cc(-c2ccc(N=Nc3ccc4c(S(=O)(=O)O)cc(S(=O)(=O)O)c(N)c4c3O)c(C)c2)ccc1N=Nc1ccc2c(S(=O)(=O)O)cc(S(=O)(=O)O)c(N)c2c1O,32µM*,13µM*,16µM*
CCOC(=O)C1CCN(C(=O)CSc2n[nH]c(-c3ccccc3Cl)n2)CC1,.,-2%,-1%
CCc1ccc(C(=O)c2cn(CC(=O)Nc3ccc4c(c3)OCO4)c3cc(OC)c(OC)cc3c2=O)cc1,.,2%,-12%
O=c1[nH]c2[nH]c(=S)[nH]c(=S)c2[nH]1,-7%[11.4 µM],1%[9.22 µM],8%[9.22 µM]
Cc1nn(-c2ccc(C(=O)O)cc2)c(N)c1-c1ccccc1,13µM*,7.9µM*,10µM*
CCc1cc(C(=O)Cc2ccc(F)cc2)c(O)cc1O,0%,40%,34%
O=C(Nc1nc2ccccc2[nH]1)c1ccc(F)cc1,3.2µM*,3.2µM*,2µM*
CCOc1ccc(CNC(=O)COc2cc(=O)n(C)c3ccccc23)cc1,.,-8%,-6%
COc1ccc(-c2cc(=O)c3c(O)cc(O)cc3o2)cc1,10µM*,?,?
COc1cc(-c2ccc(N=C=O)c(OC)c2)ccc1N=C=O,.,-19%[1.84 µM],9%
CC(C)c1nnc(NC(=O)c2nc(SCc3ccc(F)cc3)ncc2Cl)s1,.,-3%,-20%
CCc1cccc(C)c1NC(=O)CSc1nc2ccncc2[nH]1,.,-12%,-7%
O=C1c2ccccc2C(=O)c2c1ccc(N1C(=O)c3ccccc3C1=O)c2-c1c(N2C(=O)c3ccccc3C2=O)ccc2c1C(=O)c1ccccc1C2=O,1%[11.4 µM],.,.
